S1P2 agonist: S1P2 receptor agonists, primary screen, cell-based; Sphingosine 1-phosphate receptor 2 (Homo sapiens), O95136; S1P2-expressing cell line, agonist reporter read-out; activation, % at 4.5 µM; hit rate 0.46% among 97,000; AID 729, 2007; in the data active = activation above about 16%;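 note: 0% = vehicle low control and 100% = maximal reference agonist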
Target sequence (O95136 whole entry, looked up): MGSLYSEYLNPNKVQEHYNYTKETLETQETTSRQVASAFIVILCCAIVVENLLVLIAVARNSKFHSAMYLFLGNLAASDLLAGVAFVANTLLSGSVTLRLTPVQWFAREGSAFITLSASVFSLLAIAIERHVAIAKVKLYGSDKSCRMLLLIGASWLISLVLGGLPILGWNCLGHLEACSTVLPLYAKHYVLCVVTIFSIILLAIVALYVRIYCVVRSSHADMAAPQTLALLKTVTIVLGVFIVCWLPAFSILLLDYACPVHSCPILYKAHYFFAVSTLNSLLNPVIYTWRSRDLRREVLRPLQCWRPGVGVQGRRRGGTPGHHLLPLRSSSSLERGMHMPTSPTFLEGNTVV
GALR2 agonist: GALR2 receptor agonists, primary screen, cell-based | hit rate 0.48% among 140,000 | activation, % (concentration not given with the values) | Galanin receptor type 2 (Homo sapiens), O43603 | GALR2-expressing cells, agonist activation read-out; in the data active = activation above about 5%, passing the limit was not always enough;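 note: 0% = vehicle buffer wells and 100% = reference agonist at full effect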
GALR2 antag: GALR2 antagonists in receptor-expressing cells, primary screen; antagonist mode; inhibition, % at 4 µM; hit rate 0.39% among 140,000;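 note: cells stimulated with galanin 1-16 at roughly its EC80; 0% = agonist challenge control and 100% = basal control without agonist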
S1P2 antag: human S1P2 receptor antagonists, primary screen, cell-based; hit rate 0.21% among 97,000; cell-based S1P2 antagonist assay, inhibition at 5 uM; Sphingosine 1-phosphate receptor 2 (Homo sapiens), O95136; inhibition, % at 5 µM; in the data active = inhibition above about 45%;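 note: CRE beta-lactamase reporter cells expressing human S1P2 stimulated with S1P; 0% = agonist at EC80 alone and 100% = agonist plus reference antagonist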
GALR2 ag confirm: GALR2 agonists, retest of hits, confirmation, cell-based; hit rate 10% among 460; activation, % at 5.6 µM; shares compounds with GALR2 agonist; GALR2-expressing cells, agonist activation; in the data active = activation above about 8.4%;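 note: 0% = buffer-only vehicle wells and 100% = full reference agonist response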
BLA act counter: activators of NFAT-driven beta-lactamase reporter, confirmation, counter-screen for GALR2 agonist project, CHO NFAT-bla cells, FRET readout; activation, % at 5.6 µM; shares compounds with GALR2 agonist; beta-lactamase FRET activation; hit rate 10% among 460;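 active = activation above the screen-wide mean activation plus 3 SD, cut at about 8% in these data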;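 note: 0% = DMSO with PBS wells and 100% = thapsigargin positive control wells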
GALR2 ant conf: GALR2 antagonists, retest of hits, confirmation, cell-based | inhibition, % at 4 µM | AID 866, 2007 | GALR2-expressing cells, antagonist mode, inhibition | hit rate 60% among 480 | shares compounds with GALR2 antag;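 note: cells stimulated with galanin at about its EC80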
BLA inhib ctr: inhibitors of NFAT-driven beta-lactamase reporter, confirmation, counter-screen for GALR2 antagonist project, CHO NFAT-bla cells, FRET readout; hit rate 36% among 480; inhibition, % at 4.2 µM; AID 867, 2007; shares compounds with GALR2 antag; thapsigargin-stimulated;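 active = inhibition above the mean inhibition across tested compounds plus 3 SD, cut at about 27% in these data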;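 note: 0% = 500 nM thapsigargin stimulated wells and 100% = unstimulated BSA only wells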
* hit, by the source's call; . = not tested or not shown. An excerpt weighted towards active compounds, which were near 1.1% of everything screened. Cut-off read from the data, not from the text of the source, unless noted: active = inhibition above about 27%; inactive = the rest.

SMILES	S1P2 agonist	GALR2 agonist	GALR2 antag	S1P2 antag	GALR2 ag confirm	BLA act counter	GALR2 ant conf	BLA inhib ctr
O=c1oc2ccccc2cc1-c1ccc(O)cc1O	.	-1	5	.	.	.	.	.
COc1ccccc1C(=O)Nc1ccccc1C(=O)N1CCCC1	-2	-1	-7	17	.	.	.	.
CNc1nc(N(C)C)nc(N(C)C)n1	-4	0	-9	-5	.	.	.	.
CCn1c(SCC(=O)Nc2ccccc2)nc2c1c(=O)n(C)c(=O)n2C	-3	0	10	-21	.	.	.	.
CCOC(=O)N1CCN(C(=O)c2ccc(NC(=O)c3ccc(C)cc3)cc2)CC1	-7	1	28*	-2	.	.	30*	19
O=c1oc2cc(O)ccc2cc1-c1nc2c(s1)CCc1ccccc1-2	.	14*	37*	.	4	1	66*	70*
O=[N+]([O-])c1cc(C=Nc2ccc3ccccc3c2)ccc1Br	.	-2	33*	.	.	.	13	5
O=C(COc1c(Cl)cc(Cl)cc1Cl)c1ccc(Cl)cc1	.	-1	15	.	.	.	.	.
CCOC(=O)C(=Cc1ccc(F)cc1)C(=O)OCC	-5	0	17	39	.	.	.	.
O=c1c(Cl)c(Cl)cnn1Cc1ccccc1Cl	.	2	63*	.	.	.	64*	61*
Cc1cc(C)n(-c2nc(NCC(C)O)c3c4c(sc3n2)COC(C)(C)C4)n1 (stereo not drawn)	-6	-1	-3	1	.	.	.	.
N#C/C(=C/c1cccs1)c1nc2ccccc2[nH]1	.	0	19	.	.	.	.	.
Cc1ccc(/C=N/Nc2ccnc3cc(Cl)ccc23)c(C)c1	.	14*	32*	.	19*	10*	42*	42*
CC(C)OCCCNc1ncnc2c1[nH]c1ccccc12	-14	-4	39*	37	.	.	37*	13
COc1cc(NC(=O)C2CCCCC2)c(OC)cc1NC(=O)c1ccco1	-7	-2	9	23	.	.	.	.
CC(=O)Nc1cn(C(C)=O)c(C)n1	.	-3	29*	.	.	.	14	6
CCNCCNc1ccc(Cl)cc1[N+](=O)[O-]	-7	-1	5	-16	.	.	.	.
Cc1cc(C(F)(F)F)nn1Cc1n[nH]c(=S)n1-c1ccc(F)cc1	.	-1	63*	.	.	.	4	5
COc1cc(C(=O)O/N=C2\C=CC(=O)C(C)=C2)cc(OC)c1OC	-7	-3	77*	29	.	.	33*	44*
COc1ccc(-c2cnnn2-c2ccc(NC(=O)c3ccco3)cc2)cc1OC	7	20*	7	-33	0	-1	.	.
O=C1C=CC(=O)N1CCCCCCN1C(=O)C=CC1=O	.	-3	86*	.	.	.	78*	95*
COC(=O)C1CCN(C(=O)COC(=O)CC(NC(C)=O)c2ccccc2)CC1 (stereo not drawn)	-1	-1	1	-4	.	.	.	.
COc1ccccc1N1CCN(CC(=O)Nc2sccc2C#N)CC1	.	-1	-5	.	.	.	.	.
N/N=c1\sc2ccccc2n1-c1ccccc1	-5	0	-1	9	.	.	.	.
Cc1nn(-c2ccccc2)c2c1C(c1ccc(O)c(O)c1)N1C(=N2)C(Nc2ccccc2)=Nc2ccccc21 (stereo not drawn)	-12	2	47*	85*	.	.	37*	59*
SMILES	S1P2 agonist	GALR2 agonist	GALR2 antag	S1P2 antag	GALR2 ag confirm	BLA act counter	GALR2 ant conf	BLA inhib ctr
Cc1cc(Cl)cc(Br)c1OCCCN1C(=O)NC(C)(C)C1=O	-5	-3	7	14	.	.	.	.
Cc1ccc(CN2C(=O)N/C(=C\c3ccc(N4CCOCC4)cc3)C2=O)cc1	.	8.7*	12	.	4	8	.	.
CCn1c2ccccc2c2cc(NC(=O)c3cc(OC)c(OC)c(OC)c3)ccc21	5	1	29*	-13	.	.	43*	67*
Cc1ccc(OCc2nnc(SCC(=O)NCc3ccco3)n2C)cc1	-4	-1	-4	-11	.	.	.	.
CCc1ccc2c(c1)C1(NN=C(c3cccc4ccccc34)S1)C(=O)N2 (stereo not drawn)	-7	1	29*	27	.	.	13	10
CN(/N=C\c1ccc(O)c(O)c1)c1nc(-c2ccccc2)cc(-c2ccccc2)n1	.	0	47*	.	.	.	64*	81*
Cc1cccn2c(=O)c3cc(C(=O)NCc4cccnc4)c(=N)n(C(C)C)c3nc12	8	9	-9	-16	1	3	.	.
CSCCC(NC(=O)c1cc([N+](=O)[O-])ccc1Cl)C(=O)O (stereo not drawn)	.	-1	4	.	.	.	.	.
NC(=O)c1cc2ccc(O)cc2oc1=Nc1ccccc1	.	3	0	.	.	.	.	.
COc1ccc(OC)c(S(=O)(=O)N2CCCCCC2)c1	.	-2	28*	.	.	.	2	0
CCOC(=O)C1CCCN(C(=S)Nc2ccc(C)cc2C)C1 (stereo not drawn)	-4	-2	0	-6	.	.	.	.
Cc1ccc(N(NC(=O)C(O)(c2ccccc2)c2ccccc2)C(=O)CCl)cc1	.	-2	48*	.	.	.	37*	56*
CC(C)[C@H](NS(=O)(=O)c1ccc2c(c1)OCCO2)C(=O)OCC(=O)Nc1cc(Cl)ccc1Cl	.	-1	8	.	.	.	.	.
COCC(C)NC(=O)COc1ccc(Cl)cc1Cl (stereo not drawn)	-11	10	-7	8	-1	-2	.	.
COc1cc(/C=C2\CC/C(=C\c3cc(OC)c(O)c(OC)c3)C2=O)cc(OC)c1O	.	-2	58*	.	.	.	41*	30*
Cc1cc(C)n(-c2nc(NCCO)c3c4c(sc3n2)CCCC4)n1	-3	8.1*	-13	21	.	.	.	.
CC1(C)Cc2c(C#N)c(N3CCCC3)nc(-c3ccco3)c2CO1	9	11	-9	-36	2	4	.	.
O=C(N/N=C/C1C(c2ccccc2)C1(Cl)Cl)c1cccc(Br)c1 (stereo not drawn)	-4	-2	-8	13	.	.	.	.
COc1ccc(C2C(C#N)=C(C)NC3=C2C(=O)c2ccccc23)cc1 (stereo not drawn)	-4	-3	17	3	.	.	.	.
CC1=NNC(=O)/C1=C\c1cn(-c2ccccc2)nc1-c1cccs1	.	-1	31*	.	.	.	-2	22
c1ccc(C2=Nn3c(nnc3-c3n[nH]c4c3CCC4)SC2)cc1	-11	-2	-5	2	.	.	.	.
COc1ccc(OC)c(S(=O)(=O)N2CCN(C)CC2)c1	.	-1	10	.	.	.	.	.
CCN(CC)c1ccc(/C=C2/SC(=O)N(C(C)C)C2=O)o1	.	3	45*	.	.	.	3	5
Cc1ccsc1C(=O)OCC(=O)Nc1cccc(S(=O)(=O)N2CCOCC2)c1	.	0	-1	.	.	.	.	.
O=C(CSc1ccccc1)Nc1ccc(-c2nc3ccccc3[nH]2)cc1	.	-1	-5	.	.	.	.	.
O=C1NC2(CCCCC2)C(=O)N1CCS(=O)(=O)Oc1ccccc1	-2	10	-14	-13	-1	-3	.	.
CC(C)c1ccc(NC(=S)NCCc2c[nH]c3ccccc23)cc1	.	-2	-1	.	.	.	.	.

Screens as filed in PubChem BioAssay.
